Compounds without any hit were thinned out: in the full panel of roughly 83,000, 20% have a hit.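 Values shown are percent growth following 48 h exposure of cells in 96-well plates to a single concentration of compound; below 10 was considered active.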 Unmarked numbers belong to inactive results. Active and inactive are the calls of the source.

This test has as its system A498 renal. Kind of test: NCI-60 one-dose screen, 48 h (100 = growth as untreated, 0 = no growth, -100 = all killed). The settings on record: 10 µM unless noted.
Regarding `Cc1cc2c(-c3nc4ccccc4n3C)c(O)c(O)cc2c(O)c1-c1c(C)cc2c(-c3nc4ccccc4n3C)c(O)c(O)cc2c1O`, the growth is 28.5%.

As for `COc1ccc2sc(-n3nc4nc5n(c(=O)c4c3N)-c3ccccc3Sc3ccccc3-5)nc2c1`, the growth was 117%.

For the molecule `CC(=O)Nc1ccc(C(=O)/C=C/c2ccc(N(C)C)cc2)cc1`, the growth is 104%.

For `CCCC(=O)NNc1[nH]c(-c2ccc(OC)cc2)cc1C(=O)OCC`, the growth is 95.8%.

For `C/C=C(/C)C(=O)OC1C=C(CO)C(=O)C(OC(=O)C(C)(O)C(C)Cl)C1C(C)C` (centres undefined), the growth is -74.6% (active).

On to `CC([C@H]1CC=C2C3CCC4=C[C@@H](N(C)C)CC[C@]4(C)C3CC[C@@]21C)N(C)C` (some centres undefined), for which the growth was 96.4%.

As to `COc1ccc(/C=C2\SC(=O)N(Cc3cc(=O)oc4ccc(OC)cc34)C2=O)cc1`, the growth is 93.5%.

Consider `CCCCCCCCCCCCCCCC[n+]1cccc(C#N)c1`, for which the growth is 86.6%.

`COc1ccc2cnc(N)c(C#Cc3cc(C(=O)Nc4ccc(CN5CCN(C)CC5)c(C(F)(F)F)c4)cnc3C)c2c1`: the growth was 37.5%.

Turning to `CCCCCCCCCCCCCCCCCC1=NCCN1CS(=O)(=O)O`, the growth was 87.2%.

Regarding `COc1ccc(OC)c(Cn2cc3c(c2)-c2oncc2CC3)c1`, the growth was 24.2%.

Regarding `CC1Cc2cc(F)ccc2-n2cccc21` (centres undefined), the growth is 90.7%.

Take `CC/C(=N\Nc1nc2ccccc2n1C)c1ccccn1`: the growth was -20.7% (active).

As for `O=C(CN1C(=O)NC(c2ccccc2)(c2ccccc2)C1=O)c1ccc(N2CCCC2)cc1`, the growth is 61.9%.

The record behind these values is PubChem BioAssay (NCI).
